Most compounds without a hit are left out; they make up all but 4.2% or so of the library.
tim10-1 inh – growth inhibitors of tim10-1 mutant yeast; S. cerevisiae tim10-1 ts strain growth, BacTiter-Glo, 24 h; inhibition, % at 20 µM; 2.2% of 330,000 active;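 active = inhibition of at least 40%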;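 note: mutant grown at 25 °C; 0% = DMSO wells with yeast and 100% = wells holding no yeast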
V-ATPase pH – yeast V-ATPase proton transport regulation by pHLuorin; 0.37% of 350,000 active; response, % at 10 µM; S. cerevisiae, pHLuorin cytosolic pH fluorescence; AID 504577; in the data active = response mostly above about 7.3%, no sharp cut-off; inactive = mostly below about 5.4%; note: actives read high
NLRP3 yeast inh – NALP3 inhibition in yeast; Yeast reconstituted NLRP3/ASC/caspase-1, beta-gal luminescence, 24 h; inhibition, % at 10 µM; 0.39% of 330,000 active;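 active = inhibition of 50% or more; inactive = inhibition below 50%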;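 note: plate controls were induced DMSO wells for no effect and uninduced yeast grown without galactose for full effect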
TIM10 inh – inhibits growth of TIM10 yeast strain. inhibition, % at 10 µM. 1.4% of 330,000 active. S. cerevisiae TIM10 strain growth, BacTiter-Glo luminescence, 24 h;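 active = inhibition of 40% or more at the single tested concentration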;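 note: wild-type TIM10 isogenic control strain grown at permissive 25 °C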
NALP1 yeast inh – NALP1 inhibition | S. cerevisiae NALP1/ASC/caspase-1 growth, X-gal OD620, 72 h | inhibition, % at 10 µM | 0.61% of 280,000 active | AID 2071; in the data active = inhibition mostly above about 24%, no sharp cut-off; inactive = mostly below about 32%
tim23-1 inh – inhibits growth of tim23-1 mutant yeast. S. cerevisiae tim23-1 growth, BacTiter-Glo luminescence, 24 h. inhibition, % at 20 µM. 1.3% of 330,000 active. AID 463212;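 active = growth inhibition of the mutant yeast at or above 50%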;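 note: temperature-sensitive mutant grown at 25 °C; plate controls were DMSO-treated mutant yeast for no effect and medium wells lacking yeast for full effect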
An asterisk follows results filed as active; . = not tested or not shown.

SMILES	tim10-1 inh	V-ATPase pH	NLRP3 yeast inh	TIM10 inh	NALP1 yeast inh	tim23-1 inh
Cc1ccc(S(=O)(=O)c2cc3c(=O)n4ccccc4nc3n(CCc3ccccc3)c2=N)cc1	8	-2	-6	2	32*	9
Cc1ccc(N2C(=O)CC(Sc3ccccc3C(=O)O)C2=O)cc1 (stereo unspecified)	11	0	15	19	63*	24
CS(=O)(=O)N1CCN(c2ccccc2NC(=O)C(c2ccccc2)c2ccccc2)CC1	24	-1	-5	25	43*	21
C=CCOn1c(=O)c(-c2cc3ccccc3o2)[n+]([O-])c2ccccc21	19	0	20	18	28*	28
CC(C)(C)OC(=O)NN=C(c1ccc(O)cc1)c1ccc(O)cc1	-7	3	8	3	15	-7
N#CCCn1cc(C(N)=O)c(-c2cccs2)n1	5	1	1	10	11	4
CCOC(=O)C1CCN(C(C(=O)NC2CCCC2)c2ccc(C)cc2)CC1 (stereo unspecified)	8	0	5	10	36*	18
O=C(Nc1ncc2c(n1)-c1ccccc1OC2)c1ccc(F)cc1	33	3	9	24	9	40
COc1ccc(OC)c(CN2CCN(C(=O)c3ccc(S(=O)(=O)N4CCCCCC4)cc3)CC2)c1	.	0	.	.	.	.
N#Cc1cn(Cc2ccccc2)c2ccccc12	14	-3	35	-2	27*	8
O=C(/C=C/c1cccc([N+](=O)[O-])c1)Nc1ccccn1	-14	-2	25	-5	23*	-11
O=C1CCCCN1CCc1c[nH]c2ccccc12	10	-1	9	-5	-61	3
N#Cc1cc2c(cc1NC(=O)CCn1cnnn1)OCO2	-6	-5	7	-5	36*	-6
CCn1c(Cc2ccccc2)nnc1SCC(=O)Nc1ccccc1F	15	2	12	15	33*	13
CN1CCN(c2nc(C#N)cc(-c3ccccc3)n2)CC1	5	-3	4	-2	24*	13
CC1(C)CC(Cc2cccc(C(F)(F)F)c2)N(C(=O)OC(C)(C)C)C1 (stereo unspecified)	.	2	.	.	.	.
O=C(O)c1ccccc1S(=O)(=O)NCC(O)COC1CCCCC1 (stereo unspecified)	6	1	-12	-5	-9	-8
O=C(CCNS(=O)(=O)c1ccccc1)NNC(=O)C1COc2ccccc2O1 (stereo unspecified)	-30	2	9	-7	.	-3
Cc1cc(Oc2ccc(Cl)cc2)nc(-c2ccccc2O)n1	10	2	14	11	32*	10
Clc1ccc(-c2ccc(CN3CCCCC3)o2)cc1	4	1	-20	-2	-13	12
Cc1cc(C)c2[nH]c(=O)c(C(c3nnnn3C(C)(C)C)N(Cc3ccco3)CC3CCCO3)cc2c1 (stereo unspecified)	21	-3	4	29	38*	12
Cc1c2c(nc3ccccc13)CC(C)(C)CC2=O	6	-2	11	-6	2	24
COc1cccc(C2c3c(C)nn(-c4ccc([N+](=O)[O-])cc4)c3N=C3C(=O)Nc4ccccc4N32)c1 (stereo unspecified)	-21	-1	17	18	30*	2
CC(=O)c1cccc(NC(=O)CN(C)S(=O)(=O)c2cccc3nsnc23)c1	9	-8	3	-1	32*	6
O=[N+]([O-])c1ccc(S(=O)Cc2ccccc2)c([N+](=O)[O-])c1 (stereo unspecified)	.	22*	.	.	.	.
SMILES	tim10-1 inh	V-ATPase pH	NLRP3 yeast inh	TIM10 inh	NALP1 yeast inh	tim23-1 inh
COc1ccc(-c2cc(C#N)nc(N3CCN(C)CC3)n2)cc1	19	0	18	7	19	-10
O=C(Cn1c(=O)oc2ccccc21)NCCc1ccccc1Cl	3	5	0	-13	42*	-18
COc1ccccc1N1CCN(C(=O)CSc2nc(N)cc(=O)[nH]2)CC1	1	0	19	-11	41*	-21
CC(C)(COC(=O)c1ccccc1)N1CC2CCC(C1)O2	.	19*	.	.	.	.
N#Cc1c(CSCC(=O)O)cc(=O)n2c1[nH]c1ccccc12	-10	3	7	4	-3	12
Cc1ccc(CN2C(=O)CCC2C(=O)NCCCN2CCOCC2)cc1 (stereo unspecified)	3	3	7	-3	-19	4
CC(=O)N1C(C(=O)O)CSC1c1ccc(C)cc1 (stereo unspecified)	-16	-2	7	4	42*	-16
Cc1ccc(S(=O)(=O)NNC(=O)C2COc3ccccc3O2)cc1C (stereo unspecified)	13	0	-4	-11	40*	20
Nc1nc(SCC(=O)Nc2ccccc2Oc2ccccc2)n[nH]1	2	0	15	2	18	3

Source: PubChem BioAssay
